From PubChem BioAssay (EPA / NIEHS) come the findings set out here.

Common to all, as to conditions: mRNA level, 48 h; actives raise or lower the signal
Read-out in experiment [1]: JUN Transcription Factor, JUN (gene 3725)
Kind of experiment: LTEA_HepaRG_JUN: Life Technologies and Expression Analysis (LTEA) Assay for JUN Transcription Factor using HepaRG (AID 2283513). In short, it runs like this: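 Read-out is JUN transcript level by TaqMan qRT-PCR, normalized to ACTB, GAPDH and POLR2A, after 48 h chemical treatment of HepaRG cells. Concentration-response spanned eight half-log points up to 100 uM in 0.5% DMSO.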

Read-out in experiment [2]: Lipase C (LIPC), LIPC (gene 3990)
Kind of experiment: LTEA_HepaRG_LIPC: Life Technologies and Expression Analysis (LTEA) Assay for Lipase C (LIPC) using HepaRG (AID 2283514). An outline of the steps:
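HepaRG, 48 h exposure, 8-pt half-log series from 100 uM in 0.5% DMSO, duplicates. Readout: LIPC mRNA by Fluidigm qRT-PCR, housekeeping-normalized (ACTB/GAPDH/POLR2A). Gain or loss fitted bidirectionally against DMSO baseline.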

Read-out in experiment [3]: Lipoprotein lipase (LPL), LPL (gene 4023)
Kind of experiment: LTEA_HepaRG_LPL: Life Technologies and Expression Analysis (LTEA) Assay for Lipoprotein lipase (LPL) using HepaRG (AID 2283515). An outline of the steps:
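HepaRG, 48 h exposure, 8-pt half-log dilutions from 100 uM, 0.5% DMSO vehicle, duplicates; qRT-PCR (Fluidigm array) of LPL mRNA vs housekeeping genes; bidirectional curve fit relative to DMSO baseline.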

Read-out in experiment [4]: MicroRNA 122 (MIR122), gene 406906
Kind of experiment: LTEA_HepaRG_MIR122: Life Technologies and Expression Analysis (LTEA) Assay for MicroRNA 122 (MIR122) using HepaRG (AID 2283516). Note: the transcript read is the microRNA miR-122. An outline of the steps:
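Human liver HepaRG cultures receive test chemicals for 48 h at eight half-log concentrations from 100 uM. Expression is quantified by qRT-PCR with ACTB/GAPDH/POLR2A normalization and fitted bidirectionally against 0.5% DMSO.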

Read-out in experiment [5]: matrix metalloproteinase-10 (MMP10), MMP10 (gene 4319)
Kind of experiment: LTEA_HepaRG_MMP10: Life Technologies and Expression Analysis (LTEA) Assay for matrix metalloproteinase-10 (MMP10) using HepaRG (AID 2283517). An outline of the steps:
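Transcript levels come from Fluidigm qRT-PCR normalized to three housekeeping genes, with curves fitted bidirectionally against 0.5% DMSO. Human HepaRG cells were dosed for 48 hours at concentrations up to 100 uM.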

Read-out in the next experiment: MYC, MYC (gene 4609)
Kind of experiment: LTEA_HepaRG_MYC: Life Technologies and Expression Analysis (LTEA) Assay for MYC using HepaRG (AID 2283518). An outline of the steps:
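Expression changes were scored by TaqMan qRT-PCR with ACTB, GAPDH and POLR2A normalization. Cultures in serum-free induction medium received duplicate 8-point concentration series, highest 100 uM, for 48 h; DMSO (0.5%) served as baseline.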

Read-out in experiment [6]: matrix metalloproteinase-3 (MMP3), MMP3 (gene 4314)
Kind of experiment: LTEA_HepaRG_MMP3: Life Technologies and Expression Analysis (LTEA) Assay for matrix metalloproteinase-3 (MMP3) using HepaRG (AID 2283519). In short, it runs like this:
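qRT-PCR read-out of MMP3 mRNA (normalised to three housekeeping genes) in HepaRG liver cells after 48 h chemical exposure; 8-point half-log series, top 100 uM, 0.5% DMSO vehicle. Bidirectional curve fitting against DMSO baseline.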

Read-out in experiment [7]: Paternally Expressed 10 (PEG10), PEG10 (gene 23089)
Kind of experiment: LTEA_HepaRG_PEG10: Life Technologies and Expression Analysis (LTEA) Assay for Paternally Expressed 10 (PEG10) using HepaRG (AID 2283520).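 For AC50: differentiated HepaRG human liver cells in serum-free induction medium with 0.5% DMSO; PEG10 transcript by qRT-PCR normalised to ACTB GAPDH and POLR2A.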 In short, it runs like this:
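Human HepaRG cultures are dosed for 48 h across an eight-point half-log series starting at 100 uM, with 0.5% DMSO as vehicle and baseline. Gain or loss of PEG10 transcript is measured by qRT-PCR and fitted in both directions.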

Read-out in experiment [8]: Nuclear factor NF-kappa-B p105 subunit (Homo sapiens) (UniProt P19838)
Kind of experiment: LTEA_HepaRG_NFKB1: Life Technologies and Expression Analysis (LTEA) Assay for Nuclear Factor Kappa B Subunit 1 (NFKB1) using HepaRG (AID 2283521).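 Note: differentiated human HepaRG liver cells in serum-free induction medium.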 An outline of the steps:
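NFKB1 transcript was measured by TaqMan qRT-PCR on Fluidigm arrays, normalised to three housekeeping genes and fitted in both directions against 0.5% DMSO. HepaRG cells were dosed in duplicate for 48 h in serum-free induction medium, eight half-log steps from 100 uM.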

Read-out in experiment [9]: Protein phosphatase 2A (PPP2R4), PTPA (gene 5524)
Kind of experiment: LTEA_HepaRG_PPP2R4: Life Technologies and Expression Analysis (LTEA) Assay for Protein phosphatase 2A (PPP2R4) using HepaRG (AID 2283522). An outline of the steps:
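Cells were plated, cultured 48 h, switched to serum-free induction medium, then dosed for 48 h (8 points, max 100 uM, 0.5% DMSO). RNA was isolated and PPP2R4 expression measured by TaqMan qRT-PCR.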

Read-out in experiment [10]: solute carrier (SLC22A1), SLC22A1 (gene 6580)
Kind of experiment: LTEA_HepaRG_SLC22A1: Life Technologies and Expression Analysis (LTEA) Assay for solute carrier (SLC22A1) using HepaRG (AID 2283524).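 For AC50: differentiated human HepaRG liver cells in serum-free induction medium.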 An outline of the steps:
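qRT-PCR readout (TaqMan, Fluidigm arrays) of SLC22A1 transcript, normalized to three housekeeping genes; bidirectional curve fit relative to 0.5% DMSO vehicle. Differentiated human HepaRG cells, 48 h chemical exposure, top concentration 100 uM, half-log steps, eight points.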

Read-out in experiment [11]: Pyruvate Dehydrogenase Kinase 4 (PDK4), PDK4 (gene 5166)
Kind of experiment: LTEA_HepaRG_PDK4: Life Technologies and Expression Analysis (LTEA) Assay for Pyruvate Dehydrogenase Kinase 4 (PDK4) using HepaRG (AID 2283525). An outline of the steps:
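HepaRG (human liver line), 48 h chemical exposure, 8-pt half-log CRC top 100 uM, 0.5% DMSO vehicle, duplicates. Readout: TaqMan qRT-PCR of PDK4 mRNA, housekeeping-normalized; gain/loss fit relative to DMSO baseline.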

Read-out in experiment [12]: NAD(P)H dehydrogenase [quinone] 1 (NQO1), NQO1 (gene 1728)
Kind of experiment: LTEA_HepaRG_NQO1: Life Technologies and Expression Analysis (LTEA) Assay for NAD(P)H dehydrogenase [quinone] 1 (NQO1) using HepaRG (AID 2283526). In short, it runs like this: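 Transcript induction or suppression is quantified by qRT-PCR in human HepaRG liver cells dosed for 48 hours. Eight half-log concentrations topping at 100 uM are used, with 0.5% DMSO as vehicle and baseline.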

Read-out in experiment [13]: Nuclear factor erythroid 2-related factor 2 (Homo sapiens) (UniProt Q16236)
Kind of experiment: LTEA_HepaRG_NFE2L2: Life Technologies and Expression Analysis (LTEA) Assay for Nuclear factor erythroid 2-related factor 2 (NFE2L2) Transcription Factor using HepaRG (AID 2283527). In short, it runs like this: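 HepaRG, 48 h dosing, 8-pt half-log series from 100 uM in 0.5% DMSO, duplicates. Read-out: NFE2L2 mRNA by qRT-PCR (ACTB/GAPDH/POLR2A normalization). Bidirectional curve fit vs DMSO baseline.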

Read-out in experiment [14]: succinate dehydrogenase complex iron sulfur subunit B (SDHB), SDHB (gene 6390)
Kind of experiment: LTEA_HepaRG_SDHB: Life Technologies and Expression Analysis (LTEA) Assay for succinate dehydrogenase complex iron sulfur subunit B (SDHB) using HepaRG (AID 2283528). An outline of the steps: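 SDHB transcript level read by TaqMan qRT-PCR, housekeeping-normalised (ACTB, GAPDH, POLR2A), after 48 h chemical treatment of plated HepaRG cells; eight concentrations top 100 uM, half-log steps, 0.5% DMSO, duplicates; fitted both directions against DMSO.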

Read-out in experiment [15]: Signal transducer and activator of transcription 3 (Homo sapiens) (UniProt P40763)
Kind of experiment: LTEA_HepaRG_STAT3: Life Technologies and Expression Analysis (LTEA) Assay for Signal transducer and activator of transcription (STAT3) using HepaRG (AID 2283529). In short, it runs like this:
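HepaRG, 48 h exposure, 8-pt half-log series (top 100 uM), 0.5% DMSO vehicle, duplicates. Readout: STAT3 transcript by Fluidigm qRT-PCR, housekeeping-normalized; bidirectional fit vs DMSO baseline.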

Read-out in experiment [16]: sulfotransferase 2A1 (SULT2A1), SULT2A1 (gene 6822)
Kind of experiment: LTEA_HepaRG_SULT2A1: Life Technologies and Expression Analysis (LTEA) Assay for sulfotransferase 2A1 (SULT2A1) using HepaRG (AID 2283531). An outline of the steps: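 Gene-expression endpoint in a human liver cell line: SULT2A1 mRNA change after 48 h chemical treatment, curves fitted in both directions relative to 0.5% DMSO vehicle. Concentrations spanned eight half-log steps from 100 uM.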

Read-out in experiment [17]: Transforming Growth Factor (TGFA), TGFA (gene 7039)
Kind of experiment: LTEA_HepaRG_TGFA: Life Technologies and Expression Analysis (LTEA) Assay for Transforming Growth Factor (TGFA) using HepaRG (AID 2283532). In short, it runs like this:
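qRT-PCR read-out of TGFA transcript, normalized to three housekeeping genes, fitted bidirectionally against 0.5% DMSO baseline. Human HepaRG cultures received chemicals for 48 h at eight half-log concentrations, top 100 uM.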

Read-out in experiment [18]: Phosphatase and tensin (PTEN), PTEN (gene 5728)
Kind of experiment: LTEA_HepaRG_PTEN: Life Technologies and Expression Analysis (LTEA) Assay for Phosphatase and tensin (PTEN) using HepaRG (AID 2283523). In short, it runs like this:
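HepaRG, 48 h exposure, 8-pt half-log series from 100 uM top, 0.5% DMSO vehicle, duplicates. Readout: Fluidigm qRT-PCR of PTEN transcript; housekeeping normalization (ACTB, GAPDH, POLR2A). Gain or loss fitted relative to DMSO baseline.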

Read-out in experiment [19]: solute carrier (SLCO1B1), SLCO1B1 (gene 10599)
Kind of experiment: LTEA_HepaRG_SLCO1B1: Life Technologies and Expression Analysis (LTEA) Assay for solute carrier (SLCO1B1) using HepaRG (AID 2283530). In short, it runs like this: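 Human HepaRG cultures treated for 48 h with an eight-concentration half-log series topping at 100 uM; SLCO1B1 measured by qRT-PCR and fitted bidirectionally relative to DMSO.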

Structures are written as SMILES. Active and inactive are the calls of the source. Rule for the calls: active = hit-call score of the fitted dose curve at least 0.9, where 1 is the maximum; inactive = score below 0.9.

Chain of Signal transducer and activator of transcription 3 (Homo sapiens) (P40763 whole entry, looked up): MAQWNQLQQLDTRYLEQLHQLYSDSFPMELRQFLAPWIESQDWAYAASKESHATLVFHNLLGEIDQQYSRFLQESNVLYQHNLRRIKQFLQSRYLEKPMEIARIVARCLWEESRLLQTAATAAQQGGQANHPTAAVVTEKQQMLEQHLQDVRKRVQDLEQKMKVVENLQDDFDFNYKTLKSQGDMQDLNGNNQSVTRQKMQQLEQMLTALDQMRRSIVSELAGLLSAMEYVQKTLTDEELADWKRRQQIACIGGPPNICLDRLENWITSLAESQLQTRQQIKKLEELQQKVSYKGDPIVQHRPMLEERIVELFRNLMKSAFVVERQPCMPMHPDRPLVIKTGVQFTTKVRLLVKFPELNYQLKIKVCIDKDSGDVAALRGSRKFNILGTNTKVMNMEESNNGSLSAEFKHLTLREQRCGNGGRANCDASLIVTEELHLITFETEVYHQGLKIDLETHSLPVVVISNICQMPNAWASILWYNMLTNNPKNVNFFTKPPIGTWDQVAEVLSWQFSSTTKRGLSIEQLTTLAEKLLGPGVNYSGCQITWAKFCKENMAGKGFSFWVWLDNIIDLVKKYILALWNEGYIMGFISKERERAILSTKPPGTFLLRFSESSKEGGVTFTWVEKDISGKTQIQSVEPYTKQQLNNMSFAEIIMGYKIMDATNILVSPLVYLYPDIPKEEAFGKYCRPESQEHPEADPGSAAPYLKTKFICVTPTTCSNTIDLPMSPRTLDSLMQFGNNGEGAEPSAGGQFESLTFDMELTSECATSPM
Chain of Nuclear factor NF-kappa-B p105 subunit (Homo sapiens) (P19838 whole entry, looked up): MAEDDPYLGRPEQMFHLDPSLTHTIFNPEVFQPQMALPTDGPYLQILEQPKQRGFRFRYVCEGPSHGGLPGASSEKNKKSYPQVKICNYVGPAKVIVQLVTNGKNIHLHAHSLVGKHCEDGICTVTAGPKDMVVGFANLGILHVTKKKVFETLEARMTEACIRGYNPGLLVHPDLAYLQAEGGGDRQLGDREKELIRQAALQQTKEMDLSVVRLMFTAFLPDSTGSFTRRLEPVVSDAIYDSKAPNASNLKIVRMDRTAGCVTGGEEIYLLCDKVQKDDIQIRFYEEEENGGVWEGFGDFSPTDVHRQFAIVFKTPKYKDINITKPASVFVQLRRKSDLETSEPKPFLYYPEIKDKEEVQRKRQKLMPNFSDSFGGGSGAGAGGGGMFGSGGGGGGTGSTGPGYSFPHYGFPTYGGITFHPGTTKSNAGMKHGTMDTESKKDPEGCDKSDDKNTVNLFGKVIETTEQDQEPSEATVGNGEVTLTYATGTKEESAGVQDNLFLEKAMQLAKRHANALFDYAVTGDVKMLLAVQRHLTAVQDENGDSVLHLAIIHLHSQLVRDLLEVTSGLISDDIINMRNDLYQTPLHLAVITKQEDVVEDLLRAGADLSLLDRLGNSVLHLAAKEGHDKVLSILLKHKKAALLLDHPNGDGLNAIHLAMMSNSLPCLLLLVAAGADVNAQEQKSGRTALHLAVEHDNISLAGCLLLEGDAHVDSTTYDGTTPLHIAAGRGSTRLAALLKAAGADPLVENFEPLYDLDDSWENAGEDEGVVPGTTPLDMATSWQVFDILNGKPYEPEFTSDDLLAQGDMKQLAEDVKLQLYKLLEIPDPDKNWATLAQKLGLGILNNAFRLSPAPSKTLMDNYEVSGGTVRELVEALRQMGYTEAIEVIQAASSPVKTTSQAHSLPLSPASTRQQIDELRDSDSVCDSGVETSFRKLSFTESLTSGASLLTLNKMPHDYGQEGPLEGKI
Chain of Nuclear factor erythroid 2-related factor 2 (Homo sapiens) (Q16236 whole entry, looked up): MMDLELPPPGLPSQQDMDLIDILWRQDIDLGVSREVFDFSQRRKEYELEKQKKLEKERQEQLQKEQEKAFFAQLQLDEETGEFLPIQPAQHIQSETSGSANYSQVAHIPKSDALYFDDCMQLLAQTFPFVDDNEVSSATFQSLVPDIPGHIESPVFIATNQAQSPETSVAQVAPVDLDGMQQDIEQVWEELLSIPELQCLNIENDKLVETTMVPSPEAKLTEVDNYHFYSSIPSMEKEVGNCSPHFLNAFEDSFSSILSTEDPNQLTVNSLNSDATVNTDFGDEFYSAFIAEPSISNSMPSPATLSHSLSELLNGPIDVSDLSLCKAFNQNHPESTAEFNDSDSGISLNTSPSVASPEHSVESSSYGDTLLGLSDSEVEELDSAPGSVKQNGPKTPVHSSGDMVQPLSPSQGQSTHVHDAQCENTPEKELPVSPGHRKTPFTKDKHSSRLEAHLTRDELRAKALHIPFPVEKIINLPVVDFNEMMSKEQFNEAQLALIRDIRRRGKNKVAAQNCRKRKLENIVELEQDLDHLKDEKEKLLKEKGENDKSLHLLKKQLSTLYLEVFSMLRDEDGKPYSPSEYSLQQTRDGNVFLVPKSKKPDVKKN

`Oc1ccc2ccc3cccc4ccc1c2c34`: the outcome in [1] is “inactive”; in [2], “inactive”; in [3] it was “inactive”; in [4], “inactive”; in experiment [5] it was “inactive”; with MYC, MYC (gene 4609), “inactive”. Besides, the outcome in experiment [6], in experiment [7], in [8], in [9], in experiment [10] and in experiment [11] was inactive. The call in [12], in experiment [13], in experiment [14], in [15], in experiment [16] and in experiment [17] was inactive.

As a reminder, the AC50 is the concentration giving half of the maximal activity seen. On to `Clc1ccc(C(c2ccc(Cl)cc2)C(Cl)Cl)cc1`, for which the outcome in experiment [1] was “inactive”; in [2], “inactive”; in experiment [3], “inactive”; in experiment [4], “inactive”; in [5] it was “inactive”; with MYC, MYC (gene 4609), “inactive”. In addition, the compound was classed as inactive in [6], in [7], in [8], in experiment [9], in experiment [11] and in experiment [12]. Moreover, the result in experiment [13], in experiment [14], in experiment [15], in experiment [16] and in experiment [17] was inactive. In addition, the AC50 in experiment [10] was 78.2 µM (active).

Consider `CN(C)c1ccccc1`, for which the outcome is “inactive” in [1]; “inactive” in experiment [2]; “inactive” in experiment [3]; “inactive” in [4]; “inactive” in [5]; “inactive” in the experiment with MYC, MYC (gene 4609). Further, the compound was called inactive in experiment [6], in experiment [7], in experiment [9], in experiment [18], in [11] and in experiment [12]. Further, the compound was called inactive in experiment [13], in [14], in experiment [15], in [19], in experiment [16] and in [17].

Consider `Cc1cc(N=Nc2ccccc2C)ccc1N`, for which the call in experiment [1], in experiment [5], in [8], in [12], in experiment [14] and in [15] was inactive. The AC50 in experiment [2] was 3.22 µM (active); in experiment [3] it was 4.4 µM (active); in [4], 3.67 µM (active); with MYC, MYC (gene 4609), 5.49 µM (active); in experiment [6] it was 12.2 µM (active); in experiment [7] it was 4.04 µM (active). Also, the AC50 was 2.35 µM (active) in experiment [9]; 2.39 µM (active) in experiment [11]; 9.92 µM (active) in experiment [13]; 3.57 µM (active) in experiment [19]; 12.8 µM (active) in experiment [16]; 12.6 µM (active) in experiment [17].
